Laboratory results: ChEMBL document CHEMBL4513216, “Probing the Open Global Health Chemical Diversity Library for Multistage-Active Starting Points for Next-Generation Antimalarials” (ACS Infect Dis, 2020)
The whole screen tested about 65,000 compounds, of which about 2,100 (3.2%) showed an effect of 50% or more. The median lay at about -52%. Only a selection was taken, and strong results are over-represented in it overall.

Test system: Plasmodium falciparum
Experiment: Screen against P. falciparum Asexual Blood Stage (ABS), at 5uM
Type: functional, Dd2
Conditions: tested at 5 uM

Row | Compound | INHIBITION
1 | Cc1nc2ccc(C(=O)N3C[C@@H](O)[C@H](N4CCOCC4)C3)cc2[nH]1 | -0.956%
2 | NCC1Cc2cc(-c3cncc(C(=O)N4CCOCC4)n3)cc(Cl)c2O1 (configuration not stated) | -15.2%
3 | CCOC1COC2(CCN(C(=O)c3cccc(C)n3)CC2)C1 (configuration not stated) | -46%
4 | Cc1ncsc1CN1CC[C@H](O)[C@@H](n2cnc3c(N)ncnc32)CC1 | -98.6%
5 | Cc1ccccc1NC(=O)CCNC(=O)c1ccoc1 | -37.5%
6 | Cc1noc(C)c1CNC1CCN(c2ccccc2OC(F)F)C1 (configuration not stated) | 63.7%
7 | Cc1cc(C)nc(NCCC(=O)NCCn2ccnc2C)n1 | -55.9%
8 | Cc1noc(C)c1CN1CCCCC1CCc1ccc(O)cc1 (configuration not stated) | 51.5%
9 | NC(=O)C1(Cc2ccccc2-c2cncnc2)CCCNC1 (configuration not stated) | -114%
10 | N#Cc1cccc(CN2C(=O)c3ccccc3CS2(=O)=O)c1 | -37.5%
11 | O=C(C1CCCN(Cc2ccccc2)C1)N1CCc2sccc2C1 (configuration not stated) | 12.7%
12 | O=C1CC(c2ccncc2)c2c(sc3c2CCCC3)N1 (configuration not stated) | 56.8%
13 | CS(=O)(=O)NCCCN1CCCC1c1cccc(Br)c1 (configuration not stated) | 65.4%
14 | Cc1cc(C(=O)N2CCNC(=O)C2)c(C)n1Cc1ccccn1 | -68.6%
15 | Cc1nn(C)c(N2CCOCC2)c1CNCc1nccs1 | -58.2%
16 | CC(C)c1cc(C2CCN(C(=O)Cn3nc4ccccc4n3)CC2)[nH]n1 | -107%
17 | CC(C)CC(=O)N1CCC2(CC1)COCCN2Cc1ccc(F)cc1 | -3.2%
18 | O=C(NCc1cnc2n1CCN(Cc1ccsc1)CC2)C1CCC1 | -48.2%
19 | Cc1nn(C)c(C)c1-c1ccnc(N(C)Cc2nc(C(C)C)no2)n1 | 66.3%
20 | CN(Cc1ccc2c(c1)OCCO2)Cc1nnnn1-c1ccccc1 | -39.1%
21 | CC(C)(C)n1ncc2c1CCCC2NCc1ccc2ncccc2c1 (configuration not stated) | -1.42%
22 | Cc1cnn(C2CCCN(C(=O)c3ccccc3-n3cnnn3)C2)c1 (configuration not stated) | -52.2%
23 | CC(C)n1ccnc1CN1CCCN(C(=O)c2cnc[nH]2)CC1 | 60.4%
24 | CN1CCCC(c2nccnc2-c2cccc(C(F)(F)F)c2)C1 (configuration not stated) | 68.7%

Row | Compound | INHIBITION
25 | COCCOc1ccc(CNc2nc3ccccc3nc2N)cn1 | -49.5%
26 | COc1ccccc1C1(CNc2cn[nH]c(=O)c2Cl)CCOCC1 | -28.1%
27 | CN(Cc1csc(-c2cnn(C)c2)n1)CC1CCN(CCO)CC1 | -6.54%
28 | COc1ccc(CCNC(=O)C(C)Nc2ccc(C)c(C)c2)cc1 (configuration not stated) | -52%
29 | CCn1nc2c(cc1=O)CN(Cc1nc(-c3cccs3)no1)CC2 | 20.5%
30 | CC(C)NC(=O)C1CN(Cc2ccc(F)cc2)CC12CCOCC2 (configuration not stated) | -23.5%
31 | Cc1ccc(CNC(=O)c2cc(Cn3ccnc3C(C)C)[nH]n2)o1 | -76.4%
32 | CC[C@H]1CN(C(=O)c2ccc(-n3cnnc3)nc2)CC[C@@]1(C)O | -129%
33 | OCCC1CN(c2nc(-c3cccnc3)nc3c2CCNCC3)CCO1 (configuration not stated) | -121%
34 | O=C1CC[C@H]2CN(Cc3ccc(Cl)s3)CC[C@H]2N1CCc1c[nH]cn1 | 66.6%
35 | CC(C)Nc1ncc(-c2csc(NC(=O)C[C@H]3COCCN3)n2)cn1 | -130%
36 | CC(CCc1ccc(F)c(F)c1)NS(=O)(=O)Cc1ccon1 (configuration not stated) | -44.6%
37 | O=C(c1ccsc1)N1C[C@@H]2OCCN(CCN3CCCC3)[C@@H]2C1 | -116%
38 | Cc1nccn1CC1CCCN1S(=O)(=O)Cc1cccc(F)c1 (configuration not stated) | -54%
39 | CCc1nc(CN2CCCC(N(C)CCc3cccs3)C2)no1 (configuration not stated) | 12.3%
40 | Cc1noc(C)c1CN1CC[C@@H](OCC2CC2)[C@@H](Cc2ccccc2)C1 | 26.2%
41 | Cc1ccc(S(=O)(=O)N2Cc3c(CN(C)C)nn(C)c3C2)cc1 | 42.8%
42 | CC(C)COc1cncc(N2CCCN(c3ncccn3)CC2)n1 | -186%
43 | CN1CCN(c2ccccc2NC(=O)c2ccco2)CC1 | 32.7%
44 | COCCN1CCC(CNCc2c[nH]nc2C(C)(C)C)CC1 | -130%
45 | CCOC(=O)C1CCN(C(=O)CN2CCCC2c2cc(C)no2)CC1 (configuration not stated) | -126%
46 | COc1ccc(Oc2ncccc2F)cc1CN1CCCC1 | 15.9%
47 | O=S(=O)(c1cccs1)N1CC[C@H]2[C@H]1CCN2CC1CC1 | 57.7%
48 | Cc1ccc(C(C(=O)NCCN2CCCCCC2)N(C)C)cc1 (configuration not stated) | 58.5%

Row | Compound | INHIBITION
49 | CCN(CC)C(=O)C1CCCN1C(=O)c1cccc(-n2cnnn2)c1 (configuration not stated) | -72.5%
50 | Cc1nc(CN2CCCC(N(C)CC3CCCC3)C2)no1 (configuration not stated) | -42.4%
51 | Fc1cccc(-c2nccnc2C2CCCNC2)c1 (configuration not stated) | 14.9%
52 | Cn1ccc(C(=O)NC2CCC23CCN(Cc2nccs2)CC3)c1 (configuration not stated) | -44.3%
53 | COc1c(CNC2CCc3c(Cl)cccc32)c(C)nn1C (configuration not stated) | 62.6%
54 | CCNC(=O)[C@@H]1C[C@H](N)CN1c1cc(CC)nc(N(C)C)n1 | -67.6%
55 | CC(C)c1ncc2c(n1)CN(c1ncnc3[nH]ccc13)CC2 | 4.74%
56 | CC1Cc2cc(-c3cncn3CC(=O)NC(C)(C)C)ccc2N1C (configuration not stated) | 54.2%
57 | O=C(c1cccnc1)N1CCN2C[C@H](OCc3ccccc3)C[C@H]2C1 | -19.2%
58 | N#Cc1ccc(NC2CCN(Cc3ccccn3)CC2)c(F)c1 | -118%
59 | COc1ccc(-c2noc(CN3CCc4cncnc4C3)n2)cc1 | 6.71%
60 | c1ncc2c(n1)CN(Cc1nc(-c3ccc4c(c3)OCO4)no1)CC2 | 21%
61 | CCc1ccccc1Nc1noc2c1CN(C(=O)C1CCCO1)CC2 (configuration not stated) | 68.6%
62 | c1cncc(COCC2CC[C@H]3[C@H](CCN3CC3CCOCC3)O2)c1 (some centres not stated) | -5.45%
63 | CC1(C(=O)NCc2cccnc2Oc2ccc(F)cc2F)CCCNC1 (configuration not stated) | 21.1%
64 | COc1ccc(CN2C[C@@H]3CN(Cc4cccnc4)CCO[C@@H]3C2)cc1 | -76.4%
65 | Cn1cc(N2C(=O)CC[C@@H]3[C@H]2CCN3C(=O)c2cscn2)cn1 | -22.8%
66 | C[C@@H]1CN(CCC(=O)N(C)Cc2ccccc2)C[C@@]1(O)C1CCC1 | 20.7%
67 | CNc1cccc(C2CCCN(C(=O)Cc3ccccc3)C2)n1 (configuration not stated) | -62.3%
68 | CCc1nc2ccccc2c(=O)n1CC1(O)CCN(S(C)(=O)=O)CC1 | -59.6%
69 | CCOC(=O)N1CCN(c2nc(CCN)nc3sc(C)c(C)c23)CC1 | 66.1%
70 | O=C1NCCN1C1CCN(Cc2nc(-c3ccsc3)no2)CC1 | -14.4%
71 | CN1C(=O)CN(C(=O)c2ccc(=O)n(C)c2)c2ccccc21 | -50.5%
72 | Cc1nc(CN2CCCC(NCc3cccc4ccccc34)C2)no1 (configuration not stated) | 58.3%

Row | Compound | INHIBITION
73 | CCN(CC)c1nc2ccsc2c(=O)n1CCC(=O)NCc1ccco1 | -83%
74 | CCn1nc(C)c(CNC(=O)c2nnc3ccc(Cl)cc3n2)c1C | -2.95%
75 | CC(=O)N1CCC2(C1)c1ccccc1S(=O)(=O)N2C (configuration not stated) | -56.8%
76 | Clc1ccc(CN(CCN2CCOCC2)Cc2cccnc2)cc1Cl | 53.8%
77 | CC1(C)CC(N(Cc2ccncc2)Cc2cccnc2)CC(C)(C)N1 | 25.7%
78 | C1CC(c2nnc(CN3CCCC3c3noc(C4CC4)n3)o2)C1 (configuration not stated) | 53.5%
79 | O=C(O)c1cc(-c2ccoc2)cc(S(=O)(=O)NC2CC2)c1 | -132%
80 | O=S(=O)(NCCCN1CCCC1)c1cc(F)cc(F)c1 | 67.4%
81 | CCOCC(=O)N1Cc2nnn(C)c2C(COCc2ccccn2)C1 (configuration not stated) | -123%
82 | CC(Cn1cccn1)NCc1nc(-c2cccnc2)no1 (configuration not stated) | -56%
83 | CN(CCn1cccn1)S(=O)(=O)c1ccc(C#N)cc1 | -48.4%
84 | COc1ccccc1Oc1ncccc1CNC(=O)C1(C)CCCNC1 (configuration not stated) | -45.9%
85 | Cc1oc(C)c(C(=O)NCc2ccccn2)c1C | -148%
86 | CCCN(C(=O)c1cnccn1)c1nc2c(s1)CCc1c-2cnn1C | -28.8%
87 | CC(C)(C)CC(=O)NC(C)(C(N)=O)c1cccc(Cl)c1 (configuration not stated) | -54.6%
88 | Cc1noc(C)c1CN1C[C@@H](N(C)Cc2ccco2)[C@H]2OCCC[C@H]21 | 50.4%
89 | CN1CCC(N(Cc2ccco2)S(=O)(=O)c2ccc(Cl)cc2)CC1 | 56.8%
90 | CCn1cc(-c2cc(-c3cc(CC(=O)O)cs3)nc(N)c2C#N)c(C)n1 | -125%
91 | CN(C)c1ccc(C(=O)N2CCC(c3cc4cnccc4[nH]3)CC2)cc1 | 29.8%
92 | COc1c(CNC2CCc3cc(F)ccc32)c(C)nn1C (configuration not stated) | 28.1%
93 | CC(C)(C)NS(=O)(=O)c1ccccc1CNCc1cccc(O)c1 | 56.9%
94 | FC(F)(F)Cn1cc(NCc2cscn2)cn1 | -19.1%
95 | Cc1cc(C(=O)N2CCCC3(COCCN(CCN(C)C)C3)C2)no1 (configuration not stated) | -49.7%
96 | COc1ccc(C(O)CN2CC(n3nc(C)cc3C)C2)cc1 (configuration not stated) | 49.2%

Row | Compound | INHIBITION
97 | Fc1cccc(C2CCCN2Cc2nnnn2C2CC2)c1 (configuration not stated) | -26.9%
98 | O=C1NCCCc2[nH]c(Cc3cccc(Cl)c3)nc21 | -167%
99 | c1ccc(CN2CCc3ncnc(-c4cccnc4)c3CC2)nc1 | -71.1%
100 | CC(C)(CNC1CCCN(Cc2ccccn2)C1)CN1CCOCC1 (configuration not stated) | -82.2%
101 | Cc1cc2c(cc1Cl)C=CC1(CCN(CC(=O)NC3CCCC3)CC1)O2 | 32.7%
102 | COc1ncc(NCc2ccc(Cl)c(Cl)c2)cc1C(N)=O | -14%
103 | Fc1ccc(-c2cnc(CN3CCn4c(nnc4C4CC4)C3)o2)cc1 | 53.1%
104 | O=C(NCC1CCCCC1)NC1CCCc2c1cnn2CCO (configuration not stated) | -133%
105 | Cn1nc(COc2cccnc2)c2c1CCN(c1ncccn1)C2 | -42.9%
106 | COc1ccc(OCCN(C)c2cc(C)nc(N)n2)cc1 | 63.7%
107 | CN(C)S(=O)(=O)NC1CCCc2c1cnn2-c1ccc(C(C)(C)C)cc1 (configuration not stated) | -174%
108 | COc1ccccc1N1CCC(CNCc2c(C)nn(C)c2OC)C1 (configuration not stated) | 53.5%
109 | CC(C)CNC(=O)c1c(-n2cnnn2)sc2c1CCCC2 | -47.3%
110 | Cc1cc2c(N)nc(=O)n(CC(=O)Nc3cccc(Cl)c3)c2s1 | -44.3%
111 | Cc1ccc(OCc2occc2C(=O)O)cc1 | -66.2%
112 | CC(C)CN1CCC(NC(=O)c2ccc(F)cc2F)CC1 | -150%
113 | c1cc(-c2cnccn2)cc(-c2ccn(CCN3CCCCC3)n2)c1 | 43.8%
114 | Cc1nn(C)c2cn(C(C)C(=O)NCc3cccc(F)c3)nc12 (configuration not stated) | -32%
115 | Cc1cc2n(n1)CC(CNC1CCN(c3ccccn3)CC1)CN2 (configuration not stated) | -45.8%
116 | COCC1CN(c2ncccn2)Cc2cnn(CC3CC3)c21 (configuration not stated) | -16.5%
117 | CN(C)c1ccc(C(=O)N2CCC(c3cc4ncccc4[nH]3)CC2)cc1 | 55.6%
